# Test results: PubChem BioAssay (NCI)
# Compounds without any hit were thinned out: in the full panel of roughly 83,000, 20% have a hit.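 Method: cells in 96-well plates; compound added at one concentration; 48 h incubation; percent growth measured; values under 10 scored active.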 Active and inactive are the calls of the source.
# Tested on: HL-60(TB) leukemia
# Test: NCI-60 one-dose screen, 48 h (100 = growth as untreated, 0 = no growth, -100 = all killed)
# Settings: 10 µM unless noted
row,SMILES,growth
1,Cc1ccc2nc(-c3ccc(-c4nnc(SCC(=O)Nc5ccc(Br)cc5)o4)cc3)[nH]c2c1,55.6% (inactive)
2,Nc1nc2cc(-c3ccc4ncnc(NCc5ccccc5)c4c3)ccc2o1,-43.8% (active)
3,Cc1ccc([C@H]2C(C(=O)c3ccc(Cl)cc3)C3(N[C@@H]2c2ccccc2)C(=O)Nc2ccccc23)cc1 (some centres not stated),-22.2% (active)
4,COc1ccc2oc3c4[nH]c5ccccc5c4c4c(c3c2c1)C(=O)N(C(=O)OC(C)(C)C)C4=O,-7.65% (active)
5,COc1ccc(-c2nnc3c(/C=C/c4ccc(Br)cc4)nc4ccccc4n23)cc1,3.92% (active)
6,O=C(CNc1nc(-c2ccccc2)cs1)Nc1cccc([N+](=O)[O-])c1,-8.94% (active)
7,CC1CCc2c(sc3nc(SCC(=O)c4cccc(Br)c4)n(-c4ccccc4)c(=O)c23)C1 (configuration not stated),64.7% (inactive)
8,CN(C)c1ccc(/C=C/c2n(Cc3ccc4ccccc4c3)c3ccccc3[n+]2Cc2ccc3ccccc3c2)cc1,-47.1% (active)
9,O=C(N=Nc1c(O)[nH]c2ccc(Cl)cc12)c1ccc2nc(-c3ccc(Cl)cc3)[nH]c2c1,45.2% (inactive)
10,CC(=O)Nc1cccc(Nc2nc(NCc3ccccc3)c3ccccc3n2)c1,-64% (active)
11,NS(=O)(=O)c1ccc(N=Nc2c(O)n(CC(=O)Nc3ccccc3Br)c3ccccc23)cc1,76.6% (inactive)
12,O=C(N/N=C/c1ccc(-c2cccc([N+](=O)[O-])c2)o1)c1[nH]c2ccc(Br)cc2c1-c1ccccc1,-36.5% (active)
13,Cc1ccc(N=Nc2c(N)nn3c(-c4cc5ccccc5oc4=O)ccnc23)cc1,36.4% (inactive)
14,O=C(Nc1nc2ccc([N+](=O)[O-])cc2s1)Nc1ccccc1I,-1.54% (active)
15,CCCCCCCCCc1ccc(C(=O)Nc2cc(C)ccc2C(=O)OC)cc1,97.1% (inactive)
16,COc1ccc(N=Nc2c(N)nn3c(N)c(C#N)c(-c4ccc(C)cc4)nc23)cc1,52.1% (inactive)
17,CN(C)CCCc1ccc(Nc2cnn(C)c(=O)c2Cl)cc1,81% (inactive)
18,O=C1Nc2cc(-c3ccc(NS(=O)(=O)c4ccc([N+](=O)[O-])cc4)cc3)ccc2/C1=C/c1ccc[nH]1,13.7% (inactive)
19,N#Cc1ccc(-c2nn(-c3ccc(C(=O)O)cc3)cc2CNc2cc(Cl)cc(Cl)c2)cc1,29.5% (inactive)
20,C=C1CCC2C3(C)COC(c4cccc(F)c4)OC3CCC2(C)C1CC(O)C1=CCOC1=O (configuration not stated),66.7% (inactive)
21,O=C(Cn1c(/C=C/c2ccc([N+](=O)[O-])cc2)nc2ccccc2c1=O)Nc1ccccc1,102% (inactive)
22,O=C1CCC(N2C(=O)c3cccc(NCCCCCC(=O)N4CCN(c5ccc6nc7c(nc6c5C(F)(F)F)C(=O)c5ncccc5C7=O)CC4)c3C2=O)C(=O)N1 (configuration not stated),-25.2% (active)
23,COc1ccc2[nH]cc(-c3cc(N)n4nc(-c5c[nH]c6ccccc56)cc4n3)c2c1,-44.7% (active)
24,CN1C(=O)/C(=C/c2ccco2)S/C1=N/c1nccs1,102% (inactive)
25,O=C(O)CC1S/C(=N/N=C/c2nc3ccccc3s2)NC1=O (configuration not stated),98.4% (inactive)
26,CC(=O)c1ccc2c(N)c(C(=O)Nc3ccc(C(F)(F)F)cc3)sc2n1,50% (inactive)
27,Cc1ccc(-c2nc(C#N)c(S(=O)(=O)N3CCN(S(=O)(=O)c4ccc(Cl)cc4)CC3)o2)cc1,79.9% (inactive)
